Source: PubChem BioAssay
Hits are enriched below; roughly 6.5% of the tested compounds scored in any of these assays.
FMDV inh: foot and mouth disease virus antiviral activity; FMDV antiviral cell-based qHTS; Potency, µM (highest dose often 57.9 µM), for the others: at the top dose activity change, negative = inhibition, usual class: inhibitors; 410,000 tested, 1.2% active; calls by dose curve; tested in HEK293T cells; also: read-out not given here; potency is read from the fitted curve at half-maximal effect; nearly all actives have a fitted effect of over 45% in size
HCMV antiviral: blocks human cytomegalovirus replication; HFF cells, HCMV-luciferase reporter, 72 h; active compounds read low; activity change, negative = inhibition, % at 57.5 µM; 410,000 tested, 4.5% active; in the data active = activity change below about -60%; inconclusive = no clear call, values can overlap the other calls; inactive = above about -39%
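Two-dose cell screen: HFF monolayers treated with compounds and infected with luciferase-expressing HCMV at 1 PFU/cell, 72 h at 37C, then lysed for luciferase measurement.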
VACV mCherry inh: vaccinia inhibition (mCherry reporter) | Vaccinia virus mCherry reporter infection, fluorescence | Potency, µM (top dose mostly 36.5 µM), for inactives: at the top dose activity change, negative = inhibition, most hits filed as inhibitors | 310,000 tested, 0.63% active; calls by dose curve; tested in A549 cells; also: potency is read from the fitted curve at half-maximal effect; nearly all actives have a fitted effect of over 35% in size
VACV Venus inh: inhibitors of vaccinia virus (Venus reporter). Vaccinia virus Venus reporter expression, fluorescence. Potency, µM (titrated, usually from 36.5 µM), without a hit: at the highest dose activity change, negative = inhibition, most hits filed as inhibitors. 330,000 tested, 0.46% active. AID 720580; calls by dose curve; tested in A549 cells; also: potency is read from the fitted curve at half-maximal effect; nearly all actives have a fitted effect of over 30% in size
MARV entry inh: blocks Marburg virus binding to or entry into cells; Marburg virus pseudotyped entry inhibition, cell reporter; Potency, µM (top dose mostly 37.8 µM), inactives show top-dose activity change, negative = inhibition, usual class: inhibitors; 300,000 tested, 1.8% active; AID 540276; calls by dose curve; tested in HEK293 cells; also: potency is read from the fitted curve at half-maximal effect
Lassa entry inh: inhibitors of Lassa virus binding or cell entry; Lassa virus pseudotype entry inhibition, cell reporter; Potency, µM (titrated, usually from 37.9 µM), without a hit: at the highest dose activity change, negative = inhibition, actives largely listed as inhibitors; 300,000 tested, 1.2% active; calls by dose curve; tested in HEK293 cells; also: potency is read from the fitted curve at half-maximal effect; nearly all actives have a fitted effect of over 50% in size
* = called active by the depositor; [ ] = another dose, or the depositor's remark. % is scaled to controls: 0 for no effect and ±100 for the full control effect.

`O=C(OCn1ncc(Cl)c(Cl)c1=O)c1ccc(C(F)(F)F)cc1` gave FMDV inh inconclusive, HCMV antiviral -86*, MARV entry inh inconclusive and Lassa entry inh inconclusive.
Screening COc1ccc(NC(=S)Nc2ccccc2)cc1 returned FMDV inh 34%, HCMV antiviral inconclusive, VACV mCherry inh -5% and VACV Venus inh -17%.
`COc1cc2c(=O)c(C(=O)c3ccc(C)c(C)c3)cn(Cc3ccccc3)c2cc1OC` gave FMDV inh 0%, HCMV antiviral -23, VACV mCherry inh -2%, VACV Venus inh -21%, MARV entry inh 9%[46.1 µM] and Lassa entry inh 1%[46.1 µM].
For C=CCn1c(Oc2ccccc2)nc2c1c(=O)n(C)c(=O)n2C the results were FMDV inh -10%, HCMV antiviral -12, VACV mCherry inh -11%, VACV Venus inh -9%, MARV entry inh 13%[46.1 µM] and Lassa entry inh 2%[46.1 µM].
Screening CC(C)(C)N(NC(=O)Nc1ccc(F)cc1)C(=O)c1ccccc1 returned FMDV inh -11%, HCMV antiviral 15, VACV mCherry inh inactive, VACV Venus inh -22%, MARV entry inh -7% and Lassa entry inh 0%.
`CCCOc1ccc(NC(=O)CC2C(=O)N(CC)C(=S)N2CCCN2CCN(Cc3ccccc3)CC2)cc1` (configuration not stated) gave FMDV inh 4%, HCMV antiviral -84*, VACV mCherry inh -29%, VACV Venus inh inconclusive, MARV entry inh inconclusive and Lassa entry inh inconclusive.
For C[C@@H]1CN([C@H](C)CO)C(=O)CCCn2cc(nn2)CO[C@H]1CN(C)C(=O)Oc1ccccc1 the results were HCMV antiviral -25.
Cc1ccc(C(=O)Nc2nc(COc3ccccc3)cs2)s1 was read as HCMV antiviral -75*, VACV mCherry inh -9%, VACV Venus inh -28%, MARV entry inh -20% and Lassa entry inh -45%.
Screening Cc1cccc(NC(=O)CSc2c3c(nc4ccccc24)CCC3)n1 returned FMDV inh inconclusive, HCMV antiviral 49, VACV mCherry inh -19%, VACV Venus inh -20%, MARV entry inh inconclusive and Lassa entry inh -17%[46.1 µM].
`Cc1cc(NC(=O)CSc2ccc(-c3nc4cc(C)c(C)cc4[nH]3)cn2)no1` gave FMDV inh 48%, MARV entry inh inconclusive and Lassa entry inh -2%.
`CCCc1cc(NC(=O)COC(=O)c2nccnc2N)n(-c2ccccc2)n1` gave FMDV inh -6% and HCMV antiviral -104*.
`Cc1oc(-c2ccccc2F)nc1CS(=O)(=O)CC(=O)N1CCCCCC1` gave FMDV inh -23%, HCMV antiviral -23, VACV mCherry inh inconclusive, VACV Venus inh -22% and MARV entry inh 1%.
`CCOC(=O)CC1(C)Oc2cc(Cl)ccc2N1S(=O)(=O)c1ccc(C)cc1` (configuration not stated) gave FMDV inh -27%, HCMV antiviral -70*, VACV mCherry inh inconclusive and VACV Venus inh -19%.
COc1ccc(O)c(/C=N/NC(=S)Nc2cccc(S(=O)(=O)N(C)C)c2)c1 was read as FMDV inh 0%, HCMV antiviral 27, VACV mCherry inh 2µM*, VACV Venus inh inconclusive, MARV entry inh 3.7µM* and Lassa entry inh 4.6µM*.
For O=c1c2sc3nc(N4CCOCC4)c4c(c3c2ncn1-c1ccccc1)CCCC4 the results were FMDV inh inconclusive, HCMV antiviral -64*, VACV mCherry inh inconclusive, VACV Venus inh inconclusive, MARV entry inh inconclusive and Lassa entry inh inconclusive.
`Cc1ccc(OCC(=O)N/N=C\c2c(C)n(C)c3ccccc23)c([N+](=O)[O-])c1` gave FMDV inh 0%, MARV entry inh 10µM* and Lassa entry inh -18%.
CC1(C)Cc2c(sc3[nH]c(=S)n(Cc4ccccc4)c(=O)c23)CO1 was read as HCMV antiviral 7, VACV mCherry inh -3%, VACV Venus inh -14%, MARV entry inh inconclusive and Lassa entry inh 6.5µM*.
Cc1ccc(/C=N/n2c(-c3ccccc3)n[nH]c2=S)cc1 was read as FMDV inh -14% and HCMV antiviral -21.
Screening Cc1cccc(C(=O)Nc2sc3c(c2C(=O)O)CCC3)c1 returned FMDV inh inconclusive and HCMV antiviral -1.
Screening Cc1cccc(Nc2nc(N)nc(CCl)n2)c1 returned FMDV inh 15%, HCMV antiviral -104*, VACV mCherry inh inconclusive, VACV Venus inh inconclusive, MARV entry inh inconclusive and Lassa entry inh inconclusive.
For CC1(C)CCC(=O)N2CC[C@H]3C[C@H](OC(=O)Nc4ccc(Br)cc4)C[C@@H]1[C@H]32 the results were FMDV inh 13%, HCMV antiviral -101*, VACV mCherry inh -8% and VACV Venus inh inconclusive.
`Cc1cc(C)c(C)c(S(=O)(=O)N2CCNCC2)c1C` gave FMDV inh -7%, HCMV antiviral -31, VACV mCherry inh -26%, VACV Venus inh -21%, MARV entry inh inconclusive and Lassa entry inh -7%.
For CCOC(=O)COc1cc(C)c(Cl)cc1C(=O)c1ccn2nc(-c3ccc(OC)cc3)cc2n1 the results were FMDV inh 2%, HCMV antiviral 27, VACV mCherry inh -27%, VACV Venus inh inconclusive, MARV entry inh inconclusive and Lassa entry inh -5%[46.1 µM].
`NC1=NC[C@H](c2ccccc2)N1CCc1cc(C(F)(F)F)cc(C(F)(F)F)c1` gave FMDV inh inconclusive, HCMV antiviral -71*, VACV mCherry inh 10µM* and VACV Venus inh 10µM*.
For C#CCCCO/N=C1\C[C@@H](O)[C@@H](O)[C@@H]2[C@@H]3C(=O)N(c4ccc(F)cc4F)C(=O)[C@@H]3CC[C@H]12 the results were MARV entry inh -6%[14.2 µM].
Screening CC(C)CC(Nc1ncnc2scc(-c3ccccc3)c12)C(=O)O (configuration not stated) returned FMDV inh -2% and HCMV antiviral 30.
CSc1ncccc1C(=O)NCC1Cc2cc(F)cc(-c3cncnc3)c2O1 (configuration not stated) was read as FMDV inh -22%, VACV mCherry inh -12% and VACV Venus inh -2%.
For COc1cc(=O)n2c(c1C(=O)N(C)Cc1nonc1C)CCN(Cc1ccccc1Cl)CC2 the results were FMDV inh -14%, VACV mCherry inh -7% and VACV Venus inh 4%.
Screening O=C(CCc1ccccc1)NCc1ccc(F)cc1 returned FMDV inh 25%, HCMV antiviral 15, VACV mCherry inh inactive, VACV Venus inh -12%, MARV entry inh -1%[46.1 µM] and Lassa entry inh 1%[46.1 µM].
C=Cn1cc[n+](CC(=O)c2cccs2)c1 was read as FMDV inh 27% and HCMV antiviral 19.
`N#Cc1cc(C(=O)c2cc(Cl)ccc2O)cn(-c2ccccc2)c1=O` gave FMDV inh -20%, HCMV antiviral -1, VACV mCherry inh inactive, VACV Venus inh -15%, MARV entry inh -17% and Lassa entry inh -4%.
Screening COc1cc(OC)c(NC(=O)CCc2nc(C3=CCN(Cc4cccc(Cl)c4)CC3)no2)cc1Cl returned FMDV inh -7%, HCMV antiviral -6, VACV mCherry inh -18%, VACV Venus inh -14% and Lassa entry inh -22%[46.1 µM].
